From PubChem BioAssay (NCI) come the findings set out here.

The structures appear in SMILES notation. About 83,000 compounds went through this panel and 20% of them were active in at least one assay; those are over-represented in the sample as a whole.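 Assay: single dose, 48 h. Readout: percent growth (0 = no net growth; negative = cell death). Active: <10.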 Unmarked numbers belong to inactive results. Calls of active or inactive are those of the source.

Some test systems named below: SR leukemia; RPMI-8226 leukemia; OVCAR-8 ovarian; OVCAR-5 ovarian; OVCAR-4 ovarian; SK-OV-3 ovarian; IGROV1 ovarian; OVCAR-3 ovarian; HS 578T breast; NCI/ADR-RES ovarian; T-47D breast; BT-549 breast; MDA-MB-435 melanoma; SW-620 colon; MCF7 breast; HCT-116 colon; HCC-2998 colon; KM12 colon; MDA-MB-468 breast.
What all share (assay): NCI-60 one-dose screen, 48 h (100 = growth as untreated, 0 = no growth, -100 = all killed)
Conditions in all cases: 10 µM

Turning to `C=C1CCC2C3(C)COC(c4c(F)cccc4F)OC3CCC2(C)C1C/C=C1/C(=O)OCC1O` (stereo not given), the growth with SR leukemia is 14.8%; in the test on RPMI-8226 leukemia, 15.3%; with OVCAR-8 ovarian it was -42.5% (active); with OVCAR-5 ovarian, -10% (active); in the test on OVCAR-4 ovarian it was 12.4%; with SK-OV-3 ovarian it was 54.7%. The growth is -26.7% (active) with IGROV1 ovarian; -67.9% (active) with OVCAR-3 ovarian; 17.5% with HS 578T breast; -15.1% (active) with NCI/ADR-RES ovarian; 1.57% (active) with T-47D breast; -78.4% (active) with BT-549 breast. Also, the growth in the test with MDA-MB-435 melanoma is -9.65% (active); with SW-620 colon it was -41.4% (active); in the test on MCF7 breast, -12.6% (active); in the test with HCT-116 colon, -59.2% (active); in the test with HCC-2998 colon it was -65% (active); in the test on KM12 colon it was -67.5% (active). For the same molecule, the growth in the test with MDA-MB-468 breast is -24% (active).
On to `O=C(CSc1nnc(-c2ccc3nc(-c4ccc(Cl)cc4)[nH]c3c2)o1)Nc1ccc(Cl)cc1`, for which the growth in the test with SR leukemia was 3.21% (active); in the test with RPMI-8226 leukemia, 0.0065% (active); in the test with OVCAR-8 ovarian, -17.6% (active); in the test with OVCAR-5 ovarian, -10.2% (active); with OVCAR-4 ovarian, -46.7% (active); in the test with SK-OV-3 ovarian, 21.6%. Also, the growth is -18.8% (active) with IGROV1 ovarian; -15.4% (active) in the test with OVCAR-3 ovarian; -32.5% (active) with HS 578T breast; 11.8% in the test on NCI/ADR-RES ovarian; 28% in the test with T-47D breast; -65.1% (active) in the test on BT-549 breast. In addition, the growth in the test on MDA-MB-435 melanoma is -65.8% (active); in the test on SW-620 colon, -69.9% (active); in the test on MCF7 breast it was -72.7% (active); with HCT-116 colon, -48.9% (active); in the test with HCC-2998 colon it was 18.5%; with KM12 colon it was -12.8% (active). In addition, the growth with MDA-MB-468 breast is -48.4% (active).
Take `O=C(NO)c1ccc(CNc2nc(-c3ccccc3)c3ccccc3n2)cc1`: the growth with SR leukemia is 15.7%; in the test with RPMI-8226 leukemia, 11.3%; in the test with OVCAR-8 ovarian, 6.42% (active); in the test with OVCAR-5 ovarian, -22.4% (active); in the test on OVCAR-4 ovarian, 32.9%; in the test with SK-OV-3 ovarian, -39.1% (active). Besides, the growth in the test on IGROV1 ovarian is -46.3% (active); in the test on OVCAR-3 ovarian it was -11.3% (active); with HS 578T breast, 2.21% (active); in the test with NCI/ADR-RES ovarian it was -44.5% (active); in the test on T-47D breast, -13.1% (active); in the test on BT-549 breast, 18.1%. In addition, the growth is 4.16% (active) in the test on MDA-MB-435 melanoma; -58.2% (active) with SW-620 colon; 7.92% (active) in the test with MCF7 breast; 4% (active) in the test with HCT-116 colon; -63.9% (active) with HCC-2998 colon; 11.6% in the test on KM12 colon. Also, the growth in the test with MDA-MB-468 breast was -0.98% (active).
Take `Cc1ccc2nc(COc3ccc(C(=O)NNC(=S)NCCc4ccccc4)cc3)[nH]c2c1`: the growth is 88.2% in the test on SR leukemia; 87.7% in the test with RPMI-8226 leukemia; 13.1% in the test with OVCAR-8 ovarian; 88.9% with OVCAR-5 ovarian; -4.14% (active) with OVCAR-4 ovarian; 83.4% with SK-OV-3 ovarian. In addition, the growth with IGROV1 ovarian was 52.9%; in the test on OVCAR-3 ovarian, 105%; in the test with HS 578T breast, 41.1%; with NCI/ADR-RES ovarian, 75.4%; in the test on T-47D breast, 74%; in the test with BT-549 breast it was 105%. Moreover, the growth in the test on MDA-MB-435 melanoma was 98.5%; in the test with SW-620 colon it was 96.3%; in the test with MCF7 breast, 50.5%; in the test with HCT-116 colon it was 57.3%; in the test with HCC-2998 colon it was 73.9%; in the test with KM12 colon, 63.4%. Also, the growth in the test with MDA-MB-468 breast is 15.5%.
For the molecule `C/C(=N\N=C\c1ccc(Cl)c([N+](=O)[O-])c1)c1ccc2c(c1)Nc1ccccc1S2`, the growth was 44.1% in the test on SR leukemia; 33.3% in the test on RPMI-8226 leukemia; 6.83% (active) in the test with OVCAR-8 ovarian; 72.8% with OVCAR-5 ovarian; 23.7% in the test on OVCAR-4 ovarian; 94.8% with SK-OV-3 ovarian. Moreover, the growth in the test with IGROV1 ovarian is 60.3%; in the test with OVCAR-3 ovarian, 27.5%; with HS 578T breast, 0.197% (active); in the test on NCI/ADR-RES ovarian, 11.7%; with T-47D breast it was 41.3%; with BT-549 breast it was 58.4%. Further, the growth in the test on MDA-MB-435 melanoma is 49.9%; in the test on SW-620 colon it was 6.06% (active); in the test on MCF7 breast, 6.3% (active); in the test on HCT-116 colon, 19.4%; in the test with HCC-2998 colon it was 8.71% (active); in the test with KM12 colon, 29.4%.
For the molecule `Cn1cc(-c2cc(N)n3nc(-c4c[nH]c5ccc(Br)cc45)cc3n2)c2cc(Br)cnc21`, the growth in the test with SR leukemia was -15.6% (active); in the test on RPMI-8226 leukemia, -6.39% (active); with OVCAR-8 ovarian, -41.6% (active); in the test with OVCAR-5 ovarian, -61.9% (active); with OVCAR-4 ovarian, -41.1% (active); in the test on SK-OV-3 ovarian it was -55.9% (active). In addition, the growth in the test with IGROV1 ovarian is -21.6% (active); with OVCAR-3 ovarian, -90.4% (active); in the test on HS 578T breast, -29% (active); with NCI/ADR-RES ovarian, -60% (active); in the test on T-47D breast, -74.7% (active); in the test with BT-549 breast, -75.4% (active). Moreover, the growth was -46.3% (active) in the test with MDA-MB-435 melanoma; -71.2% (active) in the test on SW-620 colon; -79.5% (active) in the test with MCF7 breast; -69.6% (active) in the test on HCT-116 colon; -98.1% (active) with HCC-2998 colon; -73.1% (active) with KM12 colon. In addition, in the test on MDA-MB-468 breast, the growth is -98.3% (active).
Consider `Cc1noc2c(Cc3ccccc3)nn(CC(=O)N/N=C/c3ccc(F)cc3)c(=O)c12`, for which the growth with SR leukemia was 102%; with RPMI-8226 leukemia, 83.7%; with OVCAR-8 ovarian, 33.1%; in the test on OVCAR-5 ovarian, 93.7%; with OVCAR-4 ovarian, 5.18% (active); in the test on SK-OV-3 ovarian it was 28.9%. The growth was 70.4% in the test on IGROV1 ovarian; 44.6% in the test with OVCAR-3 ovarian; -1.33% (active) in the test with HS 578T breast; 60.7% with NCI/ADR-RES ovarian; 12.6% in the test with T-47D breast; 64.1% in the test on BT-549 breast. Also, the growth in the test with MDA-MB-435 melanoma is 71.1%; in the test on SW-620 colon, 79.9%; with MCF7 breast it was 61.7%; in the test on HCT-116 colon, 35%; with HCC-2998 colon, 67.1%; in the test on KM12 colon it was 86.2%.
As to `O=C(CSc1nnc(-c2c[nH]c3ccccc23)n1-c1ccccc1)c1ccc(Cl)cc1`, the growth in the test with SR leukemia was 92.4%; in the test with RPMI-8226 leukemia it was 83.2%; in the test on OVCAR-8 ovarian, 24.5%; with OVCAR-5 ovarian, 90.7%; with OVCAR-4 ovarian, 14.9%; in the test with SK-OV-3 ovarian, 72.1%. For the same molecule, the growth in the test on IGROV1 ovarian is 51.4%; in the test on OVCAR-3 ovarian, 73.9%; with HS 578T breast it was 33.2%; in the test on NCI/ADR-RES ovarian, 5.85% (active); in the test with T-47D breast, 54.6%; in the test with BT-549 breast, 69.8%. For the same molecule, the growth with MDA-MB-435 melanoma was 79.2%; in the test on SW-620 colon it was 70.3%; in the test on MCF7 breast it was 38.4%; in the test on HCT-116 colon it was 45.7%; in the test with HCC-2998 colon it was 78.1%; in the test on KM12 colon, 78.7%. For the same molecule, the growth with MDA-MB-468 breast is 46.4%.
